Screening data (PubChem BioAssay)
Compounds with a hit are over-represented: about 12% of the library has one in this group of screens.
Lmaj promast = Leishmania major promastigote growth inhibition; Leishmania major promastigotes, resazurin fluorescence viability; AID 1063; inhibition, % at 10 µM; 200,000 compounds, 9% hits; in the data active = inhibition above about 50%;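 also: promastigotes grown with compound for 44 hours at 28 °C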
CHOP inh = inhibitors of CHOP induction in ER stress response | CHO-K1 CHOP-promoter luciferase, tunicamycin-induced, 15-18 h | inhibition, % at 10 µM | 220,000 compounds, 3.8% hits;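 active = compounds that reduced the stress-induced luciferase reporter signal by more than about 70% of percent inhibition, limit read from the data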;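 also: 0% = tunicamycin plus vehicle and 100% = wells without tunicamycin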
WT yeast gro inh = growth inhibition of WT yeast, mitochondrial fusion screen. 190,000 compounds, 2.1% hits. mitochondrial fusion phenotypic screen, WT strain. inhibition, % at 10 µM; in the data active = inhibition above about 58%; tested in S. cerevisiae
Arbovirus inh = blocks arbovirus infection; arbovirus infection cell-based antiviral screen; inhibition, % at 10 µM; 200,000 compounds, 0.37% hits; in the data active = inhibition above about 30%
* hit, by the source's call.

For Cc1ccc2[nH]c(=O)c(CN(CC3CCCO3)C(=S)NCc3ccco3)cc2c1 (centres undefined) the results were Lmaj promast 57.1*, CHOP inh 16.8, WT yeast gro inh -1.6 and Arbovirus inh 1.7.
O=C(Nc1ccc(Cl)c(Cl)c1)Nc1ccc(Br)cc1F was read as Lmaj promast -0.4, CHOP inh 101.4*, WT yeast gro inh 81.3* and Arbovirus inh -5.3.
Screening O=C1C=C(NC(=O)Nc2ccc(Cl)c(Cl)c2)CCC1 returned Lmaj promast -3.5, CHOP inh -19.4, WT yeast gro inh 80.3* and Arbovirus inh 14.7.
CN1CCN(S(=O)(=O)c2ccc(NC(=O)c3csc4ccccc34)cc2)CC1 was read as Lmaj promast 56.3*, CHOP inh 42.9, WT yeast gro inh 1.4 and Arbovirus inh -2.9.
For CCO[C@@H]1OC(C(N)=O)=C[C@H](c2ccc3c(c2)OCO3)[C@H]1CCCO the results were Lmaj promast -1.9, CHOP inh 12.4, WT yeast gro inh 5.0 and Arbovirus inh 0.9.
Cc1ccc(S(=O)(=O)Cc2ccc(C(=O)N3CCN(Cc4ccccc4)CC3)o2)cc1 was read as Lmaj promast 99.0*, CHOP inh -22.7, WT yeast gro inh 11.9 and Arbovirus inh -1.2.
For CC1C(=O)N(c2ccc(S(=O)(=O)N(C)C)cc2)C1(/C=C/c1ccccc1)C(=O)NC1CCCC1 (centres undefined) the results were Lmaj promast 54.4*, CHOP inh 35.4, WT yeast gro inh 1.2 and Arbovirus inh 7.8.
`Cc1ccc(OCCCN(C)C)c(Br)c1` gave Lmaj promast 60.0*, CHOP inh 39.7, WT yeast gro inh -0.5 and Arbovirus inh -5.6.
Screening CCCCOc1ccc(/C=C/C(=O)NC2=Nc3ccccc3NC(C)=C2C(=O)OCC)cc1OC returned Lmaj promast 49.6, CHOP inh 3.4, WT yeast gro inh 8.6 and Arbovirus inh 2.5.
For O=C1Nc2ccc(Cl)cc2[C@@](C#CC2CC2)(C(F)(F)F)O1 the results were CHOP inh 101.9*, WT yeast gro inh 82.3* and Arbovirus inh -21.9.
Cn1c(C(=O)NCCN2CCN(Cc3ccccc3)CC2)cc2c(=O)n(C)c3ccccc3c21 was read as CHOP inh -3.4, WT yeast gro inh -0.6 and Arbovirus inh -8.4.
For CC(=O)CC1(OC(C)=O)C(=O)N(C)c2ccccc21 (centres undefined) the results were Lmaj promast 97.1*, CHOP inh -18.8, WT yeast gro inh 22.7 and Arbovirus inh -24.3.
For Cc1ccc2nc(NC3=NC(CC(=O)O)C(=O)N3)nc(C)c2c1 (centres undefined) the results were Lmaj promast -0.1, CHOP inh 12.0, WT yeast gro inh -9.6 and Arbovirus inh 0.1.
`CCc1ccc2c(c1)C1(C(=O)N2)N2CCCC2C(C(=O)c2ccc3ccccc3c2)C12C(=O)Nc1ccccc12` (centres undefined) gave Lmaj promast 79.2*, CHOP inh 105.8*, WT yeast gro inh 44.6 and Arbovirus inh -42.2.
`CCN1CCN(CCOc2ccccc2-c2ccccc2)CC1` gave Lmaj promast 91.3*, CHOP inh 22.3, WT yeast gro inh 0.4 and Arbovirus inh -13.1.
`COc1cc(C2NCC(c3ccc(Cl)cc3Cl)c3c2[nH]c2ccccc32)cc(OC)c1OC` (centres undefined) gave Lmaj promast 99.3*, CHOP inh 76.6*, WT yeast gro inh 81.9* and Arbovirus inh -33.6.
For COc1ccc(C(=O)N(c2ccc(OC)cc2)S(=O)(=O)c2cccs2)cc1 the results were Lmaj promast 76.5*, CHOP inh 27.6, WT yeast gro inh 73.7* and Arbovirus inh 8.6.
COC(=O)c1ccc(NC(=O)CN2CCOCC2)cc1 was read as Lmaj promast -4.9, CHOP inh 7.8, WT yeast gro inh 29.3 and Arbovirus inh -1.8.
For Cc1cc(C(=O)N2CCC(Cc3ccccc3)CC2)ccc1[N+](=O)[O-] the results were Lmaj promast 1.4, CHOP inh 49.9, WT yeast gro inh 21.6 and Arbovirus inh -9.7.
Screening Cc1ccc(C2=Nc3ccccc3N=C(C(Cl)Cl)C2)cc1 returned Lmaj promast 8.3, CHOP inh 84.1*, WT yeast gro inh 25.1 and Arbovirus inh -4.9.
Screening CC1(C)CC(=O)C2=C(C1)N(c1ccc(F)cc1)C(N)=C(C#N)C2c1cccs1 (centres undefined) returned Lmaj promast 18.6, CHOP inh -27.5, WT yeast gro inh 12.6 and Arbovirus inh 0.1.
O=C1CC(c2ccc(F)cc2)CC(O)=C1C=NCCN1CCN(C(=O)Nc2ccccc2)CC1 (centres undefined) was read as Lmaj promast 0.2, CHOP inh 52.2, WT yeast gro inh 6.0 and Arbovirus inh 0.7.
For Cc1ccc(NC2=NCC(=O)N2C2CCCC2)cc1 the results were Lmaj promast -2.6, CHOP inh 12.5, WT yeast gro inh 3.5 and Arbovirus inh 2.7.
